Active and inactive are the calls of the source.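 How the source made its calls: active means inhibition above 20% together with a positive visual image hit; inconclusive means visual image hit but inhibition not above 20%; inactive means no visual image hit.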
Experiment: inhibitors of TNFa-induced NFkB p65 translocation, primary screen, imaging, HUVEC, MLSMR starter and 10KST1 sets (AID 438);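 further: compound added about 3h40 before a 20 min TNFalpha stimulation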;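 on inhibition: signal is the nuclear over cytoplasmic p65 intensity ratio per well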
Conditions: HUVEC TNFa-induced p65 nuclear translocation; cell count: measured here: nuclei count (cytotoxicity indicator), at 2.08 µM; inhibition: at 2 µM, stronger effect = higher value, 0% TNFa-plus-vehicle, 100% no-TNFa wells

Structure (SMILES) | inhibition | cell count
O=C(c1ccco1)N1CCN(c2nc(C(F)(F)F)nc3c2nnn3Cc2ccccc2)CC1 | -2.5% (inactive) | 534
O=C(CSc1nnc(SCc2ccc(Cl)cc2)s1)N1CCN(C(=O)c2ccco2)CC1 | 42.2% (active) | 236
CCOC(=O)CCNC(=O)Nc1ccc2nc(C)n(Cc3ccccc3Cl)c(=O)c2c1 | 1.4% (inactive) | 623
CC(=O)N1CCN(c2ccc(NC(=O)c3ccc(C(C)(C)C)cc3)cc2)CC1 | 7.3% (inactive) | 816
COc1ccc(-n2cnnc2SCCC#N)cc1 | -3.8% (inactive) | 520
O=S(CC(O)COCc1ccc(Cl)cc1)c1ccccn1 (stereo not given) | -7.1% (inactive) | 420
CN1C(=O)C(O)(CC(=O)c2ccc(F)cc2)c2cc(Br)ccc21 (stereo not given) | 6% (inactive) | 580
CCn1cc(C(=O)NCC2CCCO2)c(=O)c2cc(S(=O)(=O)N(C)C)ccc21 (stereo not given) | -2.4% (inactive) | 767
OC1(c2cccc(C(F)(F)F)c2)CCNCC1 | 1.4% (inactive) | 370
N#Cc1c(N2CCCC2)nc(N)c2c(N)nc(N3CCCC3)cc12 | -9.2% (inactive) | 581
COc1ccc2cc(CN(Cc3ccco3)C(c3nnnn3C3CCCCC3)C(C)C)c(=O)[nH]c2c1 (stereo not given) | 1.6% (inactive) | 325
COc1ccc(C2CC(c3ccc(C)cc3)Nc3ncnn32)cc1 (stereo not given) | -0.2% (inactive) | 615
Cc1cc(NC(=O)C23CCC(C)(C(=O)O2)C3(C)C)no1 (stereo not given) | 4% (inactive) | 406
Cc1cc(C)cc(NC(=O)c2nnn(Cc3cc(C)ccc3C)c2N)c1 | 8.7% (inactive) | 598
CC1=C(C(=O)OC(C)C)C(C2CC=CCC2)NC(=O)N1 (stereo not given) | 2% (inactive) | 306
O=C1NC(c2ccco2)Nc2ccccc21 (stereo not given) | -50% (inactive) | 694
CCOC(=O)Cc1csc(NC(=O)CSc2nnc(-c3ccncc3)n2Cc2ccco2)n1 | -12.9% (inactive) | 516
CC1=C(C(=O)N2CCOCC2)C(c2ccsc2)C2=C(CCCC2=O)N1 (stereo not given) | -25.2% (inactive) | 326
Cc1c(C(=O)NCc2ccoc2)oc2ccc3c(c12)C(=O)CC(C)(C)O3 | 7.4% (inactive) | 214
COc1ccc(C(O)Cn2c(=N)n(CCCN(C)C)c3ccccc32)cc1 (stereo not given) | -12.9% (inactive) | 569

Structure (SMILES) | inhibition | cell count
COc1ccccc1CC(=O)Nc1ccc(OC)c(OC)c1 | -8.4% (inactive) | 330
CCc1nnc(NC(=O)c2ccc(S(=O)(=O)NCC(C)C)cc2)s1 | -4.1% (inactive) | 494
CCOc1ccc(NC(=O)CN2CCN(CC(=O)c3ccc(OCC)cc3)CC2)cc1 | 2.1% (inactive) | 418
COc1ccc(OC)c(C(=O)c2ccc(C(=O)O)cc2)c1 | 10.6% (inactive) | 415
COCCN(CC(=O)Nc1ccccc1C)S(=O)(=O)c1ccc(S(=O)(=O)N2CCCC2)cc1 | -9.5% (inactive) | 404
Cc1ccc(C)c(N2CCN(CCCNC(=O)Cn3cc4c(n3)CCCCC4)CC2)c1 | -4.3% (inactive) | 771
Nc1cccc2c1C(=O)N(c1ccccc1)C2=O | 1.8% (inactive) | 560
CC(C)COc1ccc(-c2nnn(CC(=O)N3CCCC3)n2)cc1 | -5.5% (inactive) | 473
CCOc1cc(C2NC(=O)N(C)C(C)=C2C(=O)OC)cc(Br)c1O (stereo not given) | -17.6% (inactive) | 620
C/C(=C\C(=O)c1ccc(F)cc1)Nc1ccc(N2CCOCC2)cc1 | -7.9% (inactive) | 412
CCC(C)NC(=O)CS(=O)(=O)Cc1nc(-c2cccc(OC)c2)oc1C (stereo not given) | -1.3% (inactive) | 638
COc1ccc(/C=N/n2cnnc2SCc2ccc(OC)cc2)cc1 | 3.1% (inactive) | 378
CCOc1ccc(C2CC(c3ccccc3C)n3nc(N)nc3N2)cc1 (stereo not given) | 5% (inactive) | 515
COc1ccccc1-c1nnc(SCC(=O)N2CC(C)CC(C)C2)o1 (stereo not given) | 11.1% (inactive) | 351
Cc1ccnc(NC(=O)C2CCCN(S(=O)(=O)c3cnc[nH]3)C2)c1 (stereo not given) | -2.4% (inactive) | 526
Cc1cc(C)c2cc3c(ccn3C3OC[C@H](O)[C@H](O)[C@H]3O)cc2n1 (stereo not given in full) | -21.8% (inactive) | 699
CC(=O)NCc1cccc(CNC(C)=O)n1 | 9.2% (inactive) | 652
Cc1ccc2[nH]c(=O)c(C(c3nnnn3CCc3ccccc3)N3CCOCC3)cc2c1 (stereo not given) | -3.9% (inactive) | 715
O=c1c2ccc(-c3nnc4n3-c3ccccc3SC4)cc2nc2n1CCCCC2 | -1.1% (inactive) | 473
Cc1sc2nc(SCC(=O)NCCO)n(C)c(=O)c2c1C | 4.3% (inactive) | 368

From PubChem BioAssay
